Measured values as given in PubChem BioAssay (NCI).
About 79,000 compounds went through this panel and 15% of them were active in at least one assay; those are over-represented in the sample as a whole. Active and inactive are the calls of the source. Cut-off read from the data, not from the text of the source: active = growth inhibition above about 70%; inactive = the rest.

What was measured:
[1] = NCI Yeast Anticancer Drug Screen. Data for the rad52 strain (AID 147);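 note: 0% = growth of vehicle-treated control cultures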; details: S. cerevisiae rad52 mutant growth inhibition, stronger effect = higher value
In short: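 Read-out: growth inhibition versus vehicle-treated controls. Cells were a DNA repair-deficient yeast strain treated with compounds.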

[2] = NCI Yeast Anticancer Drug Screen. Data for the wt1 strain (AID 149);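 note: 0% = growth of vehicle-treated wt1 cultures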; details: S. cerevisiae wt1 strain (SPY 50644) growth inhibition, stronger effect = higher value
In short: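 Readout: yeast growth inhibition, normalised to vehicle controls, in the wt1 strain exposed to test compounds.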

[3] = NCI Yeast Anticancer Drug Screen. Data for the rad50EPP+ strain (AID 151);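 note: 0% = growth of vehicle-treated control cultures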; details: S. cerevisiae rad50 mutant strain, stronger effect = higher value
In short: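 Growth inhibition read against vehicle controls in rad50EPP+ yeast, a strain altered in DNA damage repair, after compound exposure.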

[4] = NCI Yeast Anticancer Drug Screen. Data for the mgt1 strain (AID 153); details: S. cerevisiae mgt1 mutant growth inhibition, stronger effect = higher value
In short: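 mgt1 yeast grown with test compound; read-out is growth inhibition versus vehicle-treated cultures.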

[5] = NCI Yeast Anticancer Drug Screen. Data for the rad50 strain (AID 155);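 note: 0% = growth of vehicle-only cultures of the same strain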; details: S. cerevisiae rad50 strain growth inhibition, stronger effect = higher value
In short: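 Compounds were tested on a yeast strain with an engineered DNA damage repair alteration; the reported value is growth inhibition normalised to vehicle treatment.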

[6] = NCI Yeast Anticancer Drug Screen. Data for the mec2-1 strain (AID 157); details: S. cerevisiae mec2-1 strain, stronger effect = higher value
In short: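 Yeast mec2-1 mutant treated with compound. Readout: growth inhibition vs vehicle controls.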

[7] = NCI Yeast Anticancer Drug Screen. Data for the rad14 strain (AID 159);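 note: 0% = growth of vehicle-treated control cultures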; details: S. cerevisiae rad14 strain growth inhibition, stronger effect = higher value
In short: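 Compound-treated yeast with a defined DNA-repair lesion; growth inhibition normalised to vehicle-treated cultures.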

[8] = NCI Yeast Anticancer Drug Screen. Data for the sgs1 mgt1 strain (AID 161);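 note: 0% = growth of cultures given vehicle only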; details: S. cerevisiae sgs1 mgt1 strain, stronger effect = higher value
In short: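 Read-out: growth inhibition vs vehicle controls. Cells: mutant yeast strain deficient in DNA damage repair.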

[9] = NCI Yeast Anticancer Drug Screen. Data for the CLN2oe strain (AID 163);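 note: 0% = growth of vehicle-only control cultures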; details: S. cerevisiae CLN2oe strain, stronger effect = higher value
In short: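 Read-out: yeast growth inhibition, expressed relative to vehicle-only controls. The strain bears an engineered cell-cycle alteration.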

[10] = NCI Yeast Anticancer Drug Screen. Data for the cln2 rad14 strain (AID 165);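 note: 0% = growth equal to vehicle treated cultures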; details: S. cerevisiae cln2 rad14 strain, stronger effect = higher value
In short: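 cln2 rad14 yeast strain; compound exposure; growth inhibition read vs vehicle controls.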

[11] = NCI Yeast Anticancer Drug Screen. Data for the bub3 strain (AID 167); details: S. cerevisiae bub3 mutant strain, stronger effect = higher value
In short: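 Growth of a checkpoint-deficient yeast mutant is measured after compound exposure. Values represent inhibition relative to vehicle.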

[12] = NCI Yeast Anticancer Drug Screen. Data for the mlh1 strain (AID 171);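 note: 0% = growth of vehicle-treated control cultures of the same strain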; details: S. cerevisiae mlh1 strain growth inhibition, stronger effect = higher value
In short: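 Read-out: growth inhibition versus vehicle controls. Strain: engineered yeast with a defined DNA repair or cell cycle defect, compound-treated.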

[13] = NCI Yeast Anticancer Drug Screen. Data for the sgs1 strain (AID 173);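 note: 0% = growth of vehicle-only control cultures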; details: S. cerevisiae sgs1 mutant, stronger effect = higher value
In short: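 Read-out: yeast growth inhibition relative to vehicle controls, following compound exposure of a strain with a defined DNA repair/cell cycle alteration.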

[14] = NCI Yeast Anticancer Drug Screen. Data for the mlh1 rad18 strain (AID 175); details: S. cerevisiae mlh1 rad18 strain growth inhibition, stronger effect = higher value
In short: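 Yeast w/ defined DNA-repair lesions; compound exposure; growth vs vehicle controls → % inhibition.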

[15] = NCI Yeast Anticancer Drug Screen. Data for the rad18 strain (AID 177); details: S. cerevisiae rad18 mutant growth inhibition, stronger effect = higher value
In short: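 Readout: growth inhibition vs vehicle controls. Cells: genetically altered yeast strain, DNA repair defect.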

[16] = at 5.0 µM (retest, dose inferred, filed as 0.5)
[17] = at 50.0 µM (retest, dose inferred, filed as 5.0)

Measured: growth inhibition

S=C1C(=Nc2ccccc2)N(c2ccccc2)/C(=N\c2ccccn2)N1c1ccccc1
inactive: [1]; at 1.2 µM -2% | [1]; at 3.7 µM 1% | [1]; at 11.0 µM 44% | [2]; at 1.2 µM -4% | [2]; at 3.7 µM -4% | [2]; at 11.0 µM 21% | [3]; at 1.2 µM -3% | [3]; at 3.7 µM -4% | [3]; at 11.0 µM -3% | [3]; at 33.0 µM 11% | [3]; at 100.0 µM 37% | [4]; at 1.2 µM -6% | [4]; at 3.7 µM -5% | [4]; at 11.0 µM 36% | [5]; at 1.2 µM -3% | [5]; at 3.7 µM -2% | [5]; [16] 41% | [5]; at 11.0 µM 46% | [6]; at 1.2 µM -7% | [6]; at 3.7 µM -1% | [6]; [16] 24% | [6]; at 11.0 µM 28% | [7]; at 1.2 µM -4% | [7]; at 3.7 µM -2% | [7]; at 11.0 µM 36% | [8]; [16] 10% | [9]; at 1.2 µM -8% | [9]; at 3.7 µM -11% | [9]; at 11.0 µM 37% | [10]; [16] 28% | [11]; at 1.2 µM -7% | [11]; at 3.7 µM -13% | [11]; [16] 0% | [11]; at 11.0 µM 31% | [12]; at 1.2 µM -5% | [12]; at 3.7 µM -2% | [12]; at 11.0 µM 37% | [13]; at 1.2 µM -2% | [13]; at 3.7 µM 4% | [13]; at 11.0 µM 66% | [15]; at 1.2 µM -3% | [15]; at 3.7 µM -3% | [15]; at 11.0 µM 57%
active: [1]; at 33.0 µM 99% | [1]; at 100.0 µM 93% | [2]; at 33.0 µM 98% | [2]; at 100.0 µM 98% | [4]; at 33.0 µM 99% | [4]; at 100.0 µM 97% | [5]; at 33.0 µM 98% | [5]; [17] 97% | [5]; at 50.0 µM 98.1% | [5]; at 100.0 µM 91% | [6]; at 33.0 µM 99% | [6]; [17] 98% | [6]; at 50.0 µM 97.9% | [6]; at 100.0 µM 97% | [7]; at 33.0 µM 99% | [7]; at 100.0 µM 95% | [8]; [17] 98% | [8]; at 50.0 µM 98% | [9]; at 33.0 µM 99% | [9]; at 100.0 µM 97% | [10]; [17] 97% | [10]; at 50.0 µM 97.4% | [11]; at 33.0 µM 99% | [11]; [17] 97% | [11]; at 50.0 µM 97.7% | [11]; at 100.0 µM 99% | [12]; at 33.0 µM 99% | [12]; at 100.0 µM 96% | [13]; at 33.0 µM 99% | [13]; at 100.0 µM 94% | [14]; [16] 76% | [14]; [17] 97% | [14]; at 50.0 µM 97.8% | [15]; at 33.0 µM 99% | [15]; at 100.0 µM 87%
